Bioassay records (PubChem BioAssay)
Rin1-Abl PPI inh – human Rin1-Abl interaction inhibition. hit rate 0.4% among 360,000. inhibition, % at 7.35 µM. P00519+Q13671. TR-FRET Rin1/Abl binding, biochemical; in the data active means inhibition above about 5%, passing the limit was not always enough
SUMO1 PPI mod – alters human SUMO1 binding to SIM partners; P63165; SUMO1 binding to a labelled peptide, TR-FRET, 1 h; inhibition, % at 20 µM; hit rate 0.33% among 360,000; in the data active means inhibition above about 37%
Target sequence (P63165 whole entry, looked up): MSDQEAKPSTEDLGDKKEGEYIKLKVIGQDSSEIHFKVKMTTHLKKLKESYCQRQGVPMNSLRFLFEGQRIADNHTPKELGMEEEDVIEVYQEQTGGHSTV
Neddyl block – inhibitors of human cullin neddylation; P61081+Q13564; TR-FRET cullin neddylation, biochemical; inhibition, % at 25 µM; hit rate 0.58% among 360,000; AID 651699; in the data active means inhibition above about 36%
ATG4B inhibitor – inhibitors of human ATG4B cysteine protease; hit rate 0.51% among 340,000; inhibition, % at 8.33 µM; ATG4B cleavage of LC3-PLA2, NBD-HPC fluorescence, 1 h; AID 504462; Q9Y4P1; in the data active means inhibition above about 40%
Target sequence (Q9Y4P1 whole entry, looked up): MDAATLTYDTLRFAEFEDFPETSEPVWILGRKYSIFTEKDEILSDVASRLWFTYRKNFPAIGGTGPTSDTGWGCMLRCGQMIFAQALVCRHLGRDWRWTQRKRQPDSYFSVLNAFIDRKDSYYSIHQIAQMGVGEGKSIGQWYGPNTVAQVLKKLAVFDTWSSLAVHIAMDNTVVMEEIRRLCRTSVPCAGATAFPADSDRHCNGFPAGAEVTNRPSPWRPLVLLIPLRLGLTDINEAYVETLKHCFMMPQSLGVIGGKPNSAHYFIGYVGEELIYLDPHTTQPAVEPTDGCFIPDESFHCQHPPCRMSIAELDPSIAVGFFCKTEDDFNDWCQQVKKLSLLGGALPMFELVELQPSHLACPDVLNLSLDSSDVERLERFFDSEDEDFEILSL
Large screens that a line does not name were inactive; ! = not active in a repeat. Most compounds without a hit are left out; they make up all but 1.7% or so of the library.

CC(C)c1ccc(NC2CCCN(C(=O)c3ccc4nccnc4c3)C2)cc1 (centres undefined)	none
CCOC(=O)C1=C(C)NC(C)=C(C(=O)OCC)C1C(=O)OCC(=O)NCc1ccc(F)cc1	Neddyl block 46.8
COC(=O)c1[nH]c2cccc(OC)c2c1NC(=O)CN1CCN(c2cccc(OC)c2)C(C)C1 (centres undefined)	Neddyl block 47.9
N#Cc1c(NC(=O)c2ccccc2Cl)n(Cc2ccccc2)c2nc3ccccc3nc12	SUMO1 PPI mod 56, ATG4B inhibitor 52
CC(=O)Nc1cc(-c2ccc(N)nc2)cn2c(-c3cccc(C(F)(F)F)c3)cnc12	none (no result: ATG4B inhibitor)
COc1ccc(-c2cc(=O)c3cc(O)ccc3o2)cc1	Neddyl block 50
CC1=CCC(C(=O)O)C(C(=O)NC2CCCCC2)C1 (centres undefined)	SUMO1 PPI mod 50.6
O=C(c1cc(-c2ccncc2)nc2ccccc12)N1CCCC(C(F)(F)F)C1 (centres undefined)	none (no result: ATG4B inhibitor)
O=C(O)C(=Cc1ccc([N+](=O)[O-])cc1)c1cccc(Cl)c1	none (no result: ATG4B inhibitor)
S=C(NCc1ccc(Cl)cc1)Nc1ccccc1Cl	none
CC(=O)NC1CC2CCCC(C1)N2C(=O)Nc1ccc(Cl)cc1 (centres undefined)	none (no result: ATG4B inhibitor)
COCOc1ccc(-c2ncc(OCCN3CCCC3=O)nc2NC(=O)c2cc3ccccc3s2)cc1	none (no result: ATG4B inhibitor)
COc1ccc(OC)c(/C=C/C(=O)OCC(=O)NCc2ccco2)c1	Neddyl block 41.1
CCOc1ccc(C2NC(=O)c3ccccc3O2)cc1OC (centres undefined)	none
O=C(N/N=C/c1ccccn1)c1cc(-c2ccc(Cl)cc2)nc2ccccc12	none
COc1cc(OC)cc(C(=O)c2c(C)c(C#N)c3ccccn23)c1	none
COc1cccc(NC(=O)CN(C)C(=O)c2cc(-c3ccco3)nc3ccccc23)c1	none (not shown: Neddyl block)
CN(CCc1ccccc1)C(=O)c1[nH]c(C(F)(F)F)nc1-c1ccccc1	none (no result: ATG4B inhibitor)
CCN(CC)c1ccc(/C=N/NC(=O)c2ccc(Br)o2)cc1	none (not shown: Neddyl block)
COc1ccc2oc(C(=O)OCC(=O)N(C)c3c(N)n(Cc4ccccc4)c(=O)[nH]c3=O)c(C)c2c1	Neddyl block 58.0
O=C(O)c1ccc(N/N=C/c2cc3cc4c(cc3nc2Cl)OCCO4)cc1	Neddyl block 37
COc1ccccc1-c1cc(C(=O)Nc2cccnc2Cl)no1	SUMO1 PPI mod 47 (not shown: Neddyl block)
C#CCOCCOCCOCCNc1nc(N2CCN(C(=O)CCCCCCCCCCNC(=O)Cn3cc(CCCCCN)nn3)CC2)nc(N2CCN(C(=O)CCCCCCCCCCNC(=O)[C@H]([C@@H](C)CC)n3cc(CCCCN=C(N)N)nn3)CC2)n1	Rin1-Abl PPI inh 15, SUMO1 PPI mod 39, ATG4B inhibitor 49
CC(C)(C)C(=O)c1cnc(Nc2ccccc2Cl)s1	none
O=S(c1cc(Cl)cc(Cl)c1O)c1cc(Cl)cc(Cl)c1O	SUMO1 PPI mod 43.2 (no result: Rin1-Abl PPI inh, ATG4B inhibitor)
O=C(N/N=C/c1cccnc1)c1cccc(NC(=O)c2ccc(Cl)cc2)c1	SUMO1 PPI mod 66
CCOc1ccc(OCCCC(=O)N2CCN(S(=O)(=O)c3ccc(Cl)cc3)CC2)cc1	Rin1-Abl PPI inh 58
O=C(COC(=O)c1c2c(nc3ccccc13)/C(=C\c1ccco1)CC2)NC1CCCC1	SUMO1 PPI mod 42
O=C(CCCCn1ccc(=O)[nH]c1=O)Nc1ccc(C(=O)O)c(O)c1	none
C=C(C)CN(CC)c1nc(N)c2c(N)nc3c(c2c1C#N)CC(=O)N3C12CC3CC(CC(C3)C1)C2	none
CN(C)S(=O)(=O)c1ccc(NC(=S)NC(=O)C2CCC2)cc1	none
C(=C\c1ccccc1)/C=N/Nc1ccc2nncn2n1	none (no result: Rin1-Abl PPI inh, SUMO1 PPI mod, Neddyl block)
O=C(O)C(c1ccccc1)N1C(=O)/C(=C\c2ccc(-c3ccccc3Cl)o2)SC1=S (centres undefined)	SUMO1 PPI mod 92
O=S(=O)(c1ccccc1)N1CC2CC(Br)C(Br)CC21 (centres undefined)	none (no result: ATG4B inhibitor)
Cc1ccc(-n2nc3c(N4CCC(C(=O)NCc5ccccc5C)CC4)nnc(C)c3c2C)cc1	ATG4B inhibitor 54
COc1ccc2oc(C(=O)OC(C)C(=O)N(C)c3ccccc3)c(C)c2c1 (centres undefined)	Neddyl block 56.1
O=C(Nc1ccc(N2CCCC2)cc1)c1cc(Cl)ccc1Cl	SUMO1 PPI mod 90
CCNC(=O)C1CCCN(C(=O)Cc2ccc3ccccc3c2)CC1 (centres undefined)	none (no result: ATG4B inhibitor)
N#Cc1nnn2c1nc(N)c1c(Cl)cccc12	none (no result: ATG4B inhibitor)
COC(=O)c1cc2c([nH]c1=O)CCCC2=O	none
O=C(CCCCn1ccc(=O)[nH]c1=O)Nc1ccc(O)c(C(=O)O)c1	Neddyl block 39
COc1ccc(Cn2c(C(F)(F)F)ccc(C(N)=O)c2=O)cc1	none
O=C(Nc1sc2c(c1C(=O)NCCCO)CCCC2)c1ccccc1	none
CCOC(=O)c1ccc(NC(=O)COc2ccc(CNCCO)cc2OCC)cc1	none
COc1ccc(-n2c(SCC(=O)Nc3cccc(S(N)(=O)=O)c3)nc3ccccc3c2=O)cc1OC	SUMO1 PPI mod 36.5
O=C(N/N=C/c1ccccn1)c1cc(-c2ccc(Br)cc2)nc2ccccc12	Neddyl block 46.2
N#CC1=C(N)Oc2cc3ccccc3cc2C1c1cccnc1 (centres undefined)	none
Nc1c(Cl)cc(C(=O)NC2CC2)cc1Cl	none
Cc1cc(C)cc(CN2CCC(Oc3ccc(C(=O)N4CCCC4)cc3)CC2)c1	none
CCCCn1c(NC(=O)c2ccccc2Cl)c(C#N)c2nc3ccccc3nc21	SUMO1 PPI mod 53 (not shown: Neddyl block)
Cc1ccc2c(c1)c(C)cc[n+]2Cc1ccccc1	none
CC1=C(C(=O)Nc2ccc(C(=O)NCCCN3CCCCC3C)cc2)SCCO1 (centres undefined)	none (no result: ATG4B inhibitor)
O=C(Nc1ccccc1F)c1cc(-c2ccco2)nc2ccccc12	Neddyl block 45.1
O=c1c2ccccc2[nH]c2ccc(O)cc12	Neddyl block 42
Cc1cn([C@H]2C[C@H](O)[C@@H](/C=C/C(=O)N3CCN(Cc4ccc(F)cc4)CC3)O2)c(=O)[nH]c1=O	none (no result: ATG4B inhibitor)
O=C(CCN1C(=O)/C(=C/c2ccco2)SC1=S)Nc1ccc(C(=O)O)c(O)c1	SUMO1 PPI mod 47
O=C(COc1ncnc2sccc12)N1CCN(C(=O)c2ccco2)CC1	SUMO1 PPI mod 47
COCCN(C(=O)COC(=O)c1oc2ccc(OC)cc2c1C)c1c(N)n(Cc2ccccc2)c(=O)[nH]c1=O	none (not shown: Neddyl block)
Fc1ccc(NC(=S)NN=Cc2ccccc2Cl)cc1	none
CCOc1ccc(NC(=O)CSc2nc3ccsc3c(=O)n2CCCCCC(=O)O)cc1	none (no result: ATG4B inhibitor)
CCCCCCCCSC1=CC(=O)C(OC)=C(OC)C1=O	none (no result: ATG4B inhibitor)
Cc1cc(-c2ccccc2)[nH]c(=O)c1C#N	Neddyl block 50
Cc1ccc(NC(=O)CN(c2ccc(Cl)cc2)S(=O)(=O)c2cc([N+](=O)[O-])ccc2Cl)cc1	none
Cc1ccc(CNc2ccc(O)cc2)cc1	SUMO1 PPI mod 68
